# Screening data: PubChem, National Center for Advancing Translational Sciences (NCATS)
# D1 antagonist = blocks dopamine activation of the human D1 receptor; P21728; HEK293 TREx D1 cells, calcium flux, dopamine EC80; active compounds read low; activity change, negative = inhibition, % at 10 µM; 360,000 tested, 3.2% active; AID 504652; in the data active = activity change below about -30%; also: % is scaled to controls: 0 for no effect and ±100 for the full control effect
# Target sequence (P21728 whole entry, looked up): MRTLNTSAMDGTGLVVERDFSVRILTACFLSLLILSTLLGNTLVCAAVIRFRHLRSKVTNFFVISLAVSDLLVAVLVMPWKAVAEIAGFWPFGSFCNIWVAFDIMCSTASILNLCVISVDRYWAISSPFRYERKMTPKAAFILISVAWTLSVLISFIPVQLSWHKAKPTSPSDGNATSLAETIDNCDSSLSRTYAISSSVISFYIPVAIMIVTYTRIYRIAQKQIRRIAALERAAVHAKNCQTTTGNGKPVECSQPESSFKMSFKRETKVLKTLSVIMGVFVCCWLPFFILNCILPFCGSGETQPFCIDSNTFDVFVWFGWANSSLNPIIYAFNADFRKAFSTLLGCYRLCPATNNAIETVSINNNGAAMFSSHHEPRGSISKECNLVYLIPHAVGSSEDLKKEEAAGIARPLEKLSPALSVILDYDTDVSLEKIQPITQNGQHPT
#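 Tetracycline-induced HEK293 T-REx cells with force-coupled D1 receptor were loaded with a no-wash calcium dye. Compound was added after a 10 s baseline and read kinetically for 180 s; EC80 dopamine was then added and calcium flux followed another 180 s.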
# D1 ag = activates the human D1 dopamine receptor | 360,000 tested, 1% active | activation, % at 2 µM | HEK293 T-REx D1 cells, calcium flux, agonist mode; also: 0% is about no effect
#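 Inducible HEK293 T-REx D1 cells, force-coupled to calcium signalling, were plated at 4000 cells/well with tetracycline and held overnight at 30 C. After no-wash calcium dye loading, compound-evoked calcium rise over 180 s flagged agonists.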
# TRHR agonist = agonists of human TRH receptor; 360,000 tested, 0.18% active; activation, % at 2 µM; TRHR cells, calcium flux fluo-8, FDSS agonist mode; also: 0% is about no effect
#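 Fluo-8-loaded TRHR cells; 10 s baseline, compound added, kinetic Ca2+ fluorescence read 1/s, agonist mode.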
# D1 PAM = potentiators of human D1 dopamine receptor. potentiation, % at 10 µM. 360,000 tested, 0.036% active. HEK293 TREx D1 cells, calcium flux, dopamine EC20 potentiation. P21728; in the data active = potentiation above about 30%; also: 0% is about no effect
# TRHR PAM = TRH receptor (human) allosteric enhancement. TRHR cells, fluo-8 calcium fluorescence, EC20 TRH enhancement. enhancement, % at 2 µM. 360,000 tested, 0.66% active. AID 493056; in the data active = enhancement above about 30%; also: 0% is about no effect
#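 Enhancer read-out: after compound pinning and an initial kinetic agonist-mode read, an EC20 of TRH (10 nM final) was injected and fluo-8 calcium signal (Ex 480/Em 530) followed at 1 s/cycle for 100 cycles in TRHR-expressing cells.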
# Active calls of the source: *; x = not tested or not shown; ! = not confirmed by another sample. Compounds with a hit are over-represented: about 4.7% of the library has one in this group of screens. Rule as the data show it, unless noted: active = activation above about 30%; inactive = the rest.
SMILES,D1 antagonist,D1 ag,TRHR agonist,D1 PAM,TRHR PAM
CC(C)c1ccc(S(=O)(=O)N2CCN(C(=O)c3ccncc3)CC2)cc1,-31*,10,0,x,1
CCOc1ccccc1N1CCN(Cc2ccc(Br)s2)CC1,4,4,0,-2,-3
COc1ccc(Sc2ncnc3onc(C)c23)cc1,-42*,-1,1,-3,-1
CCOc1cc(C)c(C(C)C)cc1S(=O)(=O)N1CC(C)OC(C)C1 (stereo not drawn),3,2,0,-1,-2
Cc1cc2c(c(=O)n1CCN(C)C)C(c1ccncc1)C(C#N)=C(N)O2 (stereo not drawn),-9,-1,1,-5,1
O=c1c(/C=C(\O)c2ccc(F)cc2)nc2ccccc2n1-c1ccccc1,5,159*,76*,8,-8
COc1ccc(-n2cc(C(=O)NCCc3ccc(C)cc3)c3ccccc3c2=O)cc1,-39*,5,1,-3,9
Cc1ccc(NC(=O)C(=O)NCCc2c[nH]c3ccccc23)c(C)c1,5,30*,4,2,11
COC(=O)c1sccc1S(=O)(=O)N1CCN(c2ccc(C)cc2C)CC1,-10,16,1,-3,4
COCC1CCN(Cc2cn(C)nc2-c2cccc(Cl)c2)C1 (stereo not drawn),-42*,3,0,-1,8
C/C(=N/NS(=O)(=O)c1cccc([N+](=O)[O-])c1)c1ccc2c(c1)OCO2,-27,8,0,5,-4
CC1CCN(C(=O)Cn2c(=O)n(CCCC(=O)NCc3ccco3)c(=O)c3sccc32)CC1,2,2,-1,-2,-8
Cc1cccc(NC(=O)CN2C(=O)N/C(=C/c3ccc(C)s3)C2=O)c1,-7,53*,14,-5,10
COc1ccccc1C(=O)N1CC(=O)Nc2ccc(C)cc2C1c1ccc(F)cc1 (stereo not drawn),-4,1,1,-8,3
O=C(Nc1nnc(SCc2ccccc2)s1)C1=COCCO1,-4,4,1,-4,-5
O=C(CN(C(=O)c1csnn1)c1ccc(F)c(Cl)c1)NC1CCCC1,-3,-1,1,-2,0
COC(=O)c1ccc(C2c3c(oc4cc(C)c(C)cc4c3=O)C(=O)N2c2ccccn2)cc1 (stereo not drawn),1,1,0,-2,8
C=CCSc1nnc(N2C(=O)C(O)=C(C(=O)c3ccco3)C2c2ccccc2F)s1 (stereo not drawn),15,27,12,-2,1
COc1ccc(OC)c(NC(=O)COc2ccc(S(=O)(=O)N3CCCC3)cc2)c1,6,2,0,-3,8
Cc1cccc(N(CC(=O)NCCSc2nc3ccccc3s2)S(=O)(=O)c2ccccc2)c1,5,1,0,0,8
CC(C)(C)NC(=S)NNC(=O)c1cccc(Br)c1,-11,5,3,-4,-5
Cc1ccc(CNS(=O)(=O)c2ccc3c(c2)NC(=O)CS3)cc1,-34*,6,-1,-3,8
CSCCC(NC(=O)COc1ccccc1)C(=O)N1CCC(C(N)=O)CC1 (stereo not drawn),-31*,1,0,x,2
CCOc1ccccc1NC(=O)CN(c1cc(C)cc(C)c1)S(=O)(=O)c1c(C)noc1C,-40*,0,0,0,-1
O=C(NCCc1ccc(Cl)cc1)c1cc(-c2ccccc2)n[nH]1,-31*,1,-1,2,20
COc1ccccc1Cn1c(=S)[nH]c2cc(C(=O)NCc3cccnc3)ccc2c1=O,-31*,5,0,-3,-5
O=[N+]([O-])c1cccc(NC(=S)NCc2ccncc2)c1,-40*,7,-1,-4,2
